Measurements: PubChem BioAssay (NCATS)
Records with an inconclusive call do not appear. The source made the active and inactive calls. Calls come from the whole dose curve; as a rule, active = well fitted inhibition curve with a large enough effect; inconclusive = small, poorly fitted or top-dose-only effect; inactive = flat fitted curve, though single readings scatter. *1 amine or outer side, *2 acyl side, *3 side chain or, on linkers, in order; H or OH if unused. Where a SMILES comes first, the peptide text is derived from it. [ ]: non-standard residue; d: D form. The star is where a group is joined. ξ: configuration not given here. X9 = CCC(C)(N*)C(=O)C1CC[C@@H](C(=O)N[C@@H](Cc2ccccc2)C(=O)NCC(=O)O)N1; X8 = O=C([C@@H]1CC(O)CN1[*:1])[*:2]; aIle = CC[C@@H](C)[C@H](N)C(=O)O; Thr(3ξ) = CC(O)[C@H](N)C(=O)O; ξIva = CCC(C)(N)C(=O)O; Aib = CC(C)(N)C(=O)O

Experiments:
Assay in all cases: Cytotoxic Profiling of Annotated Libraries Using Quantitative High-Throughput Screening (AID 1296008); note: nearly all actives have a fitted effect of over 60% in size
Conditions in all cases: Five cell lines viability, CellTiter-Glo ATP luminescence, 48-72 h; max response: hits give low values
[1] = test system: CRL-7250
How it was run: (§1)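 Cytotoxicity was measured as CellTiter-Glo ATP luminescence, read after 10 min at room temperature. Compound treatment of the cells lasted 48 or 72 hr at 37 degrees Celsius in a qHTS format.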

[2] = test system: HEK293
How it was run: as §1

[3] = test system: HaCat
How it was run: as §1

[4] = test system: KB-3-1
How it was run: as §1

[5] = test system: NIH3T3
How it was run: as §1
% is set by controls: 0 for no effect and ±100 for the full control effect; potency is the fitted concentration of half-maximal effect.

CC[C@@H](C)[C@H](NC(=O)C(C)(C)NC(=O)[C@H](CCC(N)=O)NC(=O)C(C)(CC)NC(=O)[C@H](Cc1c[nH]c2ccccc12)NC(C)=O)C(=O)N[C@H](C(=O)NC(C)(C)C(=O)N[C@@H](CC(C)C)C(=O)NC(C)(C)C(=O)N1CCC[C@H]1C(=O)N[C@@H](CCC(N)=O)C(=O)NC(C)(C)C(=O)N1CC(O)C[C@H]1C(=O)NC(C)(CC)C(=O)C1CC[C@@H](C(=O)N[C@@H](Cc2ccccc2)C(=O)NCC(=O)O)N1)C(C)O (stereo not given in full) (Ac-W[ξIva]Q[Aib][aIle][Thr(3ξ)][Aib]L[Aib]PQ[Aib][X8]-X9)
inactive: max response [1] -9.43% | max response [2] -13.1% | outcome [3] inactive; activator | max response [4] -1.3% | max response [5] -1.9%

O=C(Cc1ccc(Cl)cc1)Nc1cnccc1C(=O)O
inactive: outcome [1] | max response [2] 4.18% | max response [3] -20.9% | max response [4] 1.29% | outcome [5]

O=C(O)CC1(O)C(=O)Nc2ccccc21 (stereo not given)
inactive: outcome [1] | outcome [2] | max response [3] -2.76% | max response [4] 6.03% | max response [5] 3.37%

CN1CCN(C2=Nc3ccccc3Nc3ccc(O)cc32)CC1
inactive: max response [1] 2.24% | max response [2] -1.86% | outcome [3] | outcome [4] | max response [5] 4.15%

O=C(O)CCc1cc2ccoc2cc1O[C@@H]1O[C@H](CO)[C@@H](O)[C@H](O)[C@H]1O
inactive: outcome [1] | max response [2] 1.52% | max response [3] 0.684% | outcome [4] | outcome [5]

COc1ccccc1CN[C@H]1CCCN[C@H]1c1ccccc1
inactive: outcome [1] | max response [2] -1.91% | outcome [3] | max response [4] 1.76% | outcome [5]

C=C(COC(=O)CC(C)C)C1Cc2cc(C(C)=O)ccc2O1 (stereo not given)
inactive: outcome [1] | max response [2] -2.29% | outcome [3] | max response [4] 4.45% | outcome [5]

CC(C)CC(=O)OC[C@@]1(O)C[C@@]23CC[C@H]4[C@@](C)(CCC[C@@]4(C)C(=O)O)[C@@H]2CC[C@@H]1C3
inactive: outcome [1] | max response [2] 1.06% | max response [3] -4.56% | max response [4] 4.98% | outcome [5]

COC(=O)[C@H](c1ccccc1Cl)N1CCC2SC(=O)C=C2C1 (stereo not given in full)
inactive: max response [1] -4.86% | max response [2] -11.7% | outcome [3] | max response [4] 7.5% | max response [5] -12.1%

COc1ccc2c(c1)C=C1Cn3c-2c(C2CCCCC2)c2ccc(cc23)C(=O)NS(=O)(=O)N(C)CCOCCN(C)C1=O
inactive: max response [1] -49.9% | max response [2] -78% | outcome [3] | max response [4] -5.47% | max response [5] -17.2%

COC(=O)c1ccc(OC)cc1O[C@@H]1O[C@H](CO[C@@H]2OC[C@@H](O)[C@H](O)[C@H]2O)[C@@H](O)[C@H](O)[C@H]1O
inactive: max response [1] -0.542% | max response [2] -1.51% | max response [3] -6.53% | outcome [4] | outcome [5]

CC1=C(CO)C2(C)CCCC(C)(C)C2C(O)C1O (stereo not given)
inactive: max response [1] -6.52% | max response [2] -5.93% | outcome [3] | outcome [4] | outcome [5]

Cc1ccc([C@@H]2CC=C(C(=O)O)[C@H](c3ccc(C(C)(C)C)cc3)N2S(=O)(=O)c2ccc(C)cc2)cc1
inactive: outcome [1] | max response [2] -30.1% | outcome [3] | max response [4] 3.45% | outcome [5]

CC1=C(CC/C(C)=C/C(=O)O)[C@@]2(C)CCCC(C)(C)C2CC1=O (stereo not given in full)
inactive: max response [1] -7.55% | max response [2] -5.92% | outcome [3] | outcome [4] | outcome [5]

CC1(C(=O)O)CC[C@]2(C(=O)OC3OC(CO)C(O)C(O)C3O)CC[C@]3(C)C(=CCC4[C@@]5(C)CC[C@H](OC6OCC(O)C(O)C6OC6OC(CO)C(O)C(O)C6O)C(C)(C)C5CC[C@]43C)C2C1 (stereo not given in full)
inactive: max response [1] 0.0336% | max response [2] -7.14% | outcome [3] | outcome [4] | max response [5] 0.38%

C[C@@H]1O[C@@H](O[C@@H]2[C@@H](O)[C@H](O[C@@H]3[C@@H](O)[C@@H](O)[C@H](O[C@H]4[C@H](OC(=O)[C@]56CCC(C)(C)C[C@H]5C5=CCC7[C@@]8(C)C[C@H](O)[C@H](O[C@@H]9O[C@H](C(=O)O)[C@@H](O)[C@H](O)[C@H]9O)[C@@](C)(CO)C8[C@H](O)C[C@@]7(C)[C@]5(C)C[C@H]6O)O[C@@H](CO)[C@@H]4O)O[C@H]3C)OC[C@H]2O)[C@H](O)[C@H](O)[C@H]1O (stereo not given in full)
inactive: max response [1] 0.0733% | max response [2] 1.63% | outcome [3] | outcome [4] | outcome [5]

O=C(/C=C/c1ccc(O)cc1)O[C@H]1[C@H](OC2CCCCC2O)O[C@H](CO)[C@@H](O)[C@@H]1O (stereo not given in full)
inactive: max response [1] -2.64% | max response [2] 2.98% | outcome [3] | max response [4] 5.56% | outcome [5]

C[C@H]1[C@H](C)C[C@@H](C(=O)O)C2CC[C@]3(C)C(=CC[C@@H]4[C@@]5(C)CC[C@H](O)C(C)(C)[C@@H]5CC[C@]43C)[C@@H]21 (stereo not given in full)
active: Potency [2] 25.9 µM
inactive: max response [1] -4.25% | outcome [3] | max response [4] 8.63% | outcome [5]

CCc1cc(CC[C@]2(C3CCCC3)CC(O)=C(Cc3nc4nc(C)cc(C)n4n3)C(=O)O2)cc(CC)n1
inactive: outcome [1] | max response [2] 0.838% | outcome [3] | max response [4] -0.912% | max response [5] -7.94%

CC(=O)O[C@@H]1[C@@H](O)[C@H](C)O[C@@H](O[C@H]2[C@@H]3C=CO[C@@H](O[C@@H]4O[C@H](CO)[C@@H](O)[C@H](O)[C@H]4OC(C)=O)[C@@H]3[C@@]3(CO)O[C@@H]23)[C@@H]1OC(=O)/C=C/c1ccc(O)cc1
inactive: max response [1] 0.704% | max response [2] 2.14% | outcome [3] | outcome [4] | outcome [5]

C=C1CCC2[C@@](C)(C(=O)O)CCC[C@@]2(C)[C@@H]1CCc1ccoc1 (stereo not given in full)
inactive: max response [1] -7.76% | max response [2] -0.447% | max response [3] -0.12% | max response [4] -3.34% | outcome [5]

CNc1nc(C)nc(N[C@H]2CCC[C@@H](C(=O)NCc3ccc(C#N)cc3C(F)(F)F)C2)n1
inactive: outcome [1] | max response [2] -15.3% | outcome [3] | max response [4] -5.41% | outcome [5]

CCC(CC)CC1(C(=O)Nc2ccccc2SC(=O)C(C)C)CCCCC1
inactive: outcome [1] | max response [2] -10.7% | max response [3] -14% | max response [4] 0.494% | outcome [5]

C=C1CC23CC1CCC2C12OC(=O)C(C)(C(O)C(O)C1O)C2C3C(=O)O (stereo not given)
inactive: max response [1] -6.36% | max response [2] -2% | max response [3] 2.72% | outcome [4] | outcome [5]

Cc1ccccc1N1CCN(S(=O)(=O)C[C@]23CC[C@H](C[C@@H]2NC(=O)[C@@H](N)CCS(C)(=O)=O)C3(C)C)CC1
inactive: max response [1] 1.21% | max response [2] 4.97% | max response [3] 0.627% | max response [4] 5.94% | outcome [5]

NCCCCN(Cc1nc2ccccc2[nH]1)[C@H]1CCCc2cccnc21
inactive: max response [1] -5.02% | max response [2] -0.584% | outcome [3] | max response [4] 1.94% | outcome [5]

COc1cc(C(=O)OC[C@H]2O[C@@H](OC(C)(C)C(=O)O)[C@H](O)[C@@H](O)[C@@H]2O)cc(OC)c1O
inactive: max response [1] -2.21% | max response [2] -6.34% | outcome [3] | outcome [4] | outcome [5]

O=C(O)c1cc(C(F)(F)F)ccc1N1CC[C@H](OCc2ccccn2)C1
inactive: outcome [1] | max response [2] -6.22% | outcome [3] | max response [4] 6.78% | outcome [5]

CC1C(=O)OCC2=CC[N+]3([O-])CCC(OC(=O)C(C)(O)C1(C)O)C23 (stereo not given)
inactive: max response [1] 2.6% | max response [2] 3.51% | outcome [3] | max response [4] 7.03% | outcome [5]

COc1ccc(S(=O)(=O)Nc2nc(-c3cccc([N+](=O)[O-])c3)cs2)cc1OC
inactive: max response [1] -1.12% | max response [2] 2.2% | outcome [3] | max response [4] 6.48% | outcome [5]

C[C@@H]1[C@H](O)[C@@H]2OC(=O)C3=C2[C@H](CCC3)[C@@]12C[C@@H](c1ccoc1)OC2=O
inactive: max response [1] 4.91% | max response [2] -1.21% | max response [3] -22.1% | outcome [4] | outcome [5]

COc1c(C)c(OCC=C(C)C)cc2c1CNC2=O
inactive: max response [1] -2.67% | max response [2] -5.13% | outcome [3] | max response [4] -3.05% | max response [5] -2.21%

C[C@H]1CC(=O)C2=C(C1)C(O)C(O)[C@@]1(O)[C@H]2C(=O)c2cccc(O)c2[C@@H]1O (stereo not given in full)
inactive: max response [1] -10.1% | max response [2] 3.36% | outcome [3] | outcome [4] | max response [5] 3.59%

CN(C)C(=O)C(O)C(Cc1ccccc1)NC(=O)c1cc2cc(Cl)ccc2[nH]1 (stereo not given)
inactive: outcome [1] | outcome [2] | max response [3] -1.1% | max response [4] 5.45% | max response [5] -2.44%

C/C(CO)=C1/CCC23COC(C2)C(O)(C(=O)O)CCC13 (stereo not given)
inactive: max response [1] 1.3% | outcome [2] | max response [3] 0.569% | max response [4] 2.82% | max response [5] -0.495%

CCC/C=C1\OC(=O)C2=C1CCC(O)C2O (stereo not given)
inactive: outcome [1] | max response [2] 1.42% | max response [3] 3.9% | max response [4] 0.969% | outcome [5]

CSCC1OC(n2cnc3c(=O)[nH]cnc32)C(O)C1O (stereo not given)
inactive: max response [1] -7.17% | max response [2] -2.06% | outcome [3] | max response [4] 2.69% | outcome [5]

C[C@@H]1C(=O)O[C@H]2[C@H]1CC[C@@]1(C)C(=O)C=C[C@@](C)(O)[C@H]21
inactive: max response [1] -5.99% | outcome [2] | max response [3] -2.04% | max response [4] 1.69% | max response [5] 4.77%

COc1ccc(C(=O)OC2C3C=COC(OC4OC(CO)C(O)C(O)C4O)C3C3(CO)OC23)cc1OC (stereo not given)
inactive: max response [1] -2.32% | max response [2] 1.41% | outcome [3] | max response [4] 3.28% | max response [5] -4.72%

FC(F)(F)Oc1ccc(-c2ccc3nnc(C(F)(F)F)n3c2)cc1
inactive: max response [1] -1.14% | max response [2] -7.41% | max response [3] -4.75% | outcome [4] | outcome [5]
